For six molecules, composite z-score and z-score results are on record in PubChem BioAssay.

The source made the active and inactive calls.

For test [1], the system named is Plasmodium falciparum Sir2 (PF13_0152, Sir2A). Description: Plasmodium falciparum Sir2A binding compounds – biochemical, small-molecule microarray, 635 nm fluorescence, primary screen (AID 1098).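 Note: score merges spot fluorescence intensity with its signal-to-noise ratio.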 The conditions noted are these: fluorescence 635 nm, higher = more signal.
The nature of test [2]: probe aDKK1 binding to arrayed compounds – biochemical, biotinylated probe, 635/667 nm fluorescence, primary screen (AID 1099).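 Note: score merges 667nm spot fluorescence with signal to noise across triplicate slides.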 The conditions noted are these: small-molecule microarray, higher = more signal.
Test [3] can be described thus: probe aCHRDL2 binding to arrayed compounds – biochemical, biotinylated probe, 635/667 nm fluorescence, primary screen (AID 1100). The conditions noted are these: small-molecule microarray, higher = more signal.
Test [4] is described as follows: change in splice reporter luminescence, either direction, cell-based, HEK293, spliceosome inhibition project, primary screen (AID 1101).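 Note: HEK293 cells carrying a splicing-competent luciferase reporter gene; test concentration not given here.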 As to conditions: HEK293 splicing luciferase reporter, 24 h, higher = more signal, called active from +8 up or from −8 down. Background: Reporter assays use an easily measured gene product as a stand-in for the process of interest.

Test [5] addresses Fibroblast growth factor 10 (Homo sapiens) (UniProt O15520). The test is described as follows: compounds binding fibroblast growth factor 10 – biochemical, small-molecule microarray, 635 nm fluorescence, primary screen (AID 1102). As to conditions: FGF10 binding, fluorescence 635 nm, higher = more signal.
Test [6] deals with glycogen synthase kinase-3 (GSK3A per assay name; protocol says GSK3B). The test is described as follows: compounds binding glycogen synthase kinase-3 – biochemical, small-molecule microarray, 635 nm fluorescence, GSK3A, primary screen (AID 1103). Note: the record names both GSK3A and GSK3B. The conditions noted are these: fluorescence 635 nm, higher = more signal.
The target of test [7] is Epidermal growth factor receptor (Homo sapiens) (UniProt P00533). Description: compounds binding epidermal growth factor receptor – biochemical, small-molecule microarray, 635 nm fluorescence, primary screen (AID 1104).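 Note: score merges 667 nm emission intensity with spot signal to noise over triplicate slides.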 As to conditions: EGFR binding, higher = more signal.
Sequence of Epidermal growth factor receptor (Homo sapiens) (P00533 whole entry, looked up): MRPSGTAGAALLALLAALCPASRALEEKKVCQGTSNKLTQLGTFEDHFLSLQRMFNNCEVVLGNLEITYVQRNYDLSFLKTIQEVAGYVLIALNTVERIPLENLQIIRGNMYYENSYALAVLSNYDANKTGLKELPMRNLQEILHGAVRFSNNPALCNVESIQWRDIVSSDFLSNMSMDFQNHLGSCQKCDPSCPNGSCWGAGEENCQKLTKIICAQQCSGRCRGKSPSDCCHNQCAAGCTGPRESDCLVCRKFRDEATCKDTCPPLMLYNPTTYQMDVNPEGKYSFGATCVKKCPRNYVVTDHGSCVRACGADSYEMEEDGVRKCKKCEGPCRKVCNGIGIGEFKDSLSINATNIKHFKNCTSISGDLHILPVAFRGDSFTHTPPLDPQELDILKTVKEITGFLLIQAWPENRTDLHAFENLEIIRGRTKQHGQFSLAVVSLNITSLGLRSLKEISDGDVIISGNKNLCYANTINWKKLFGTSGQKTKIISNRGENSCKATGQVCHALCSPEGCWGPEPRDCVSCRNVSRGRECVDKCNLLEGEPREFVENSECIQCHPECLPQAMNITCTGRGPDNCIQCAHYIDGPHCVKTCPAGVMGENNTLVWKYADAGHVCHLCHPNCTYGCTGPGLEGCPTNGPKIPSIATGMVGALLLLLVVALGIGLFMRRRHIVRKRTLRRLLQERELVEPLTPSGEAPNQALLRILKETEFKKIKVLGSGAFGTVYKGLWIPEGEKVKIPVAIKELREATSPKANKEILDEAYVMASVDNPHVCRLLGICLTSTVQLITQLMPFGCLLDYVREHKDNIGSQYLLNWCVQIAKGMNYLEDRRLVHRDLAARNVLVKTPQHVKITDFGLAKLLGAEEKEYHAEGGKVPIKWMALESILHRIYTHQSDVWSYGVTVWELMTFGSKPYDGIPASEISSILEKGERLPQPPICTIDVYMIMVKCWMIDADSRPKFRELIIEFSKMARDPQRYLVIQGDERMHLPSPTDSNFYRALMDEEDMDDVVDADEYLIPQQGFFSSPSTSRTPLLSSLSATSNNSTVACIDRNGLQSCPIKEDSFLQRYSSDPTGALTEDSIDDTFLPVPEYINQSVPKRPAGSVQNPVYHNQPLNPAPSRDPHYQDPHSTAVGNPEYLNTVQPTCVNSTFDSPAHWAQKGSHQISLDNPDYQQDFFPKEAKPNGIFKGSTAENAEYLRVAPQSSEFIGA
For test [8], the target named is Follistatin-related protein 3 (Homo sapiens) (UniProt O95633). Description: compounds binding follistatin-related protein 3 – biochemical, small-molecule microarray, 635 nm fluorescence, primary screen (AID 1105).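 Note: score merges emission near 667 nm and signal to noise per printed spot across three slides.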 As to conditions: FSTL3 binding, higher = more signal.
Sequence of Follistatin-related protein 3 (Homo sapiens) (O95633 whole entry, looked up): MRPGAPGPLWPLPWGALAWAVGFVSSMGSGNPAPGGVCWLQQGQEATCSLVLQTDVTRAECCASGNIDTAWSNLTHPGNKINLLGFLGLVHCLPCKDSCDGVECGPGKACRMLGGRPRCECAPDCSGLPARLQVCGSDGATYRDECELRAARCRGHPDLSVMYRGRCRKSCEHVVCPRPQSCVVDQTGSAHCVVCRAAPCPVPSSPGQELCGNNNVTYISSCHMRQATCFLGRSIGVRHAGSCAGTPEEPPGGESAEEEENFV
In test [9] the target is Dickkopf-related protein 1 (Homo sapiens) (UniProt O94907). The test is described as follows: small molecules binding DKK1 protein – biochemical, small-molecule microarray, 635 nm fluorescence scan, primary screen (AID 1106).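 Note: score merges emission near 667 nm with signal to noise over three replicate slides.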 As to conditions: higher = more signal.
Sequence of Dickkopf-related protein 1 (Homo sapiens) (O94907 whole entry, looked up): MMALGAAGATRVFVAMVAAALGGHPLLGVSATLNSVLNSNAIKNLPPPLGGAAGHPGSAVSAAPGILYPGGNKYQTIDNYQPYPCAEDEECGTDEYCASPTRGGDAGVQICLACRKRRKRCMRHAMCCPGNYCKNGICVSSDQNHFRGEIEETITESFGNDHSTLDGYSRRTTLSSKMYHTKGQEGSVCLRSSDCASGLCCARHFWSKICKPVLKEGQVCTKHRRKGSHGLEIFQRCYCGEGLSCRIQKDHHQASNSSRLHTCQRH
In test [10] the test system is Inhibin beta A chain (activin A). Description: small molecules binding activin A – biochemical, small-molecule microarray, 635 nm fluorescence scan, primary screen (AID 1107).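 Note: mouse activin A protein probed at 4.33 µg/mL on printed slides; score merges bound-protein fluorescence near 667 nm with spot signal-to-noise.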 The conditions noted are these: INHBA, higher = more signal.
Test [11] has as its system Human papillomavirus type 1a protein E7 (residues 44-93). Description: small molecules binding HPV E7 44-93 – biochemical, small-molecule microarray, residues 44-93, 635 nm fluorescence, primary screen (AID 1108).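 Note: E7 fragment applied at 1 µg/mL in TBST for 1 h at 4 C; score combines spot fluorescence with its signal to noise ratio.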 The conditions noted are these: fluorescence 635 nm, higher = more signal.
A short description of test [12]: hepatitis C replication reporter changes, two-sided – Huh7 cells, luciferase reporter, HCV replication inhibitor project, primary screen (AID 1109).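 Note: huh7 hepatoma cells harbouring a luciferase neomycin HCV replicon reporter; luciferase luminescence as measure of HCV replicon replication; test concentration not given here.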 The conditions noted are these: Huh7 HCV replicon luciferase reporter, 48 h; higher = more signal.
Test [13] deals with Left-right determination factor 2 (Homo sapiens) (UniProt O00292). Description: small molecules binding LEFTY2 protein – biochemical, small-molecule microarray, 635 nm fluorescence scan, primary screen (AID 1110). As to conditions: higher = more signal.
Sequence of Left-right determination factor 2 (Homo sapiens) (O00292 whole entry, looked up): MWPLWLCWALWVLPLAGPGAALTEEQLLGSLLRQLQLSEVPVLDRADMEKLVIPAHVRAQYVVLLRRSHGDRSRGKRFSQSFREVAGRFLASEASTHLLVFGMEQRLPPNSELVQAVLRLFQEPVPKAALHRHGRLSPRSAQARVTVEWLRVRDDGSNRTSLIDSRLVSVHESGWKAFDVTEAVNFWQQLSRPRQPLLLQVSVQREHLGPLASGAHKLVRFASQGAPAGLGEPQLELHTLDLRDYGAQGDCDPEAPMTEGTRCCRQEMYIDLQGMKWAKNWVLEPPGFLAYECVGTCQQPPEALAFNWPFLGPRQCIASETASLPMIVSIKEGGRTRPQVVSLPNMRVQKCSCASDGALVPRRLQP
Test [14] has as its target Calmodulin-1 (Homo sapiens) (UniProt P0DP23). The test is described as follows: small molecules binding calmodulin-1 with EGTA – biochemical, small-molecule microarray, Cy5-labelled CALM1, profiling panel (AID 1111).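 Note: labelled calmodulin applied in Tris saline Tween buffer holding calcium plus EGTA and DTT.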 The conditions noted are these: Cy5-CALM1 binding fluorescence, higher = more signal.
Test [15] shares this target. Description: small molecules binding Ca-loaded calmodulin-1 – biochemical, small-molecule microarray, Cy5-labelled CALM1, plus calcium, artefact control for SMM control-protein annotation, profiling panel (AID 1112).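 Note: score merges spot fluorescence with signal to noise from triplicate slides.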 The conditions noted are these: Cy5-CALM1 binding fluorescence, higher = more signal.
Test [16] in a line: probe aWnt5a binding to arrayed compounds – biochemical, biotinylated probe, 635/667 nm fluorescence, primary screen (AID 1113).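 Note: score merges 667 nm fluorescence intensity with signal-to-noise per printed feature.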 The conditions noted are these: small-molecule microarray, higher = more signal.
A short description of test [17]: probe aShh binding to arrayed compounds – biochemical, biotinylated probe, 635/667 nm fluorescence, primary screen (AID 1114).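 Note: probe is biotin-labelled aShh protein from a stem cell growth factor screen; measures binding of labelled protein to compounds printed on the slide; score merges feature fluorescence at 667 nm with signal-to-noise.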 As to conditions: small-molecule microarray, higher = more signal.
Test [18] is described as follows: probe aNog binding to arrayed compounds – biochemical, biotinylated probe, 635/667 nm fluorescence, primary screen (AID 1115).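 Note: probe is biotinylated aNog protein used at 0.15 µg/mL for 1 h at 4 C; z-score combines 667 nm fluorescence of each spot with its signal to noise.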 The conditions noted are these: small-molecule microarray, higher = more signal.
Test [19] deals with Torsin-1A-interacting protein 1 (Homo sapiens) (UniProt Q5JTV8). The test is described as follows: compound microarray binding of lysate hLAP1 – cell lysate, small-molecule microarray, COS7 lysate, 635/667 nm fluorescence, primary screen (AID 1116). The conditions noted are these: 635 nm fluorescence, higher = more signal.
Sequence of Torsin-1A-interacting protein 1 (Homo sapiens) (Q5JTV8 whole entry, looked up): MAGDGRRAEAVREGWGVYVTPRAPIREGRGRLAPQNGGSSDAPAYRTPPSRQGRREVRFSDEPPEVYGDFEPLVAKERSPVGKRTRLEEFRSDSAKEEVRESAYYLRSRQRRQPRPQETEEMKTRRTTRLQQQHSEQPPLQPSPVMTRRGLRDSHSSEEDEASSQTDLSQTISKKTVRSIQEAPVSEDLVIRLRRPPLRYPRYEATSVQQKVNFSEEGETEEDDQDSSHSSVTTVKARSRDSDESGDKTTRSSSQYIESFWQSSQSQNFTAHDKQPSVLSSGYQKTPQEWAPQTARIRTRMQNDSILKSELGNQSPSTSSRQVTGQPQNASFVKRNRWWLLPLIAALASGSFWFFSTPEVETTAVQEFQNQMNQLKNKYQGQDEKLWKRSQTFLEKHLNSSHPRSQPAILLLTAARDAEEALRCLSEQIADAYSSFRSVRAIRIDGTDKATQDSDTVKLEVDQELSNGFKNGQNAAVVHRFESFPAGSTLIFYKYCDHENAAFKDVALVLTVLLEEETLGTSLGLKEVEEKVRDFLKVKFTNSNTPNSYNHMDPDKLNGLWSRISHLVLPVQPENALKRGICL
Test [20] addresses Alpha-bungarotoxin (Bungarus multicinctus) (UniProt P60615). Description: compounds binding labelled alpha-BTX control protein – biochemical, small-molecule microarray, Alexa647 label, 635/667 nm fluorescence, artefact control for SMM control protein annotation, profiling panel (AID 1117). The conditions noted are these: alpha-BTX-A647 binding fluorescence, higher = more signal.

Sequence of Alpha-bungarotoxin (Bungarus multicinctus) (P60615 whole entry, looked up): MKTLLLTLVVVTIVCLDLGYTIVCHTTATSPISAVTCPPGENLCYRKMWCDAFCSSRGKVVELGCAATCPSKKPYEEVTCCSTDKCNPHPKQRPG
Sequence of Fibroblast growth factor 10 (Homo sapiens) (O15520 whole entry, looked up): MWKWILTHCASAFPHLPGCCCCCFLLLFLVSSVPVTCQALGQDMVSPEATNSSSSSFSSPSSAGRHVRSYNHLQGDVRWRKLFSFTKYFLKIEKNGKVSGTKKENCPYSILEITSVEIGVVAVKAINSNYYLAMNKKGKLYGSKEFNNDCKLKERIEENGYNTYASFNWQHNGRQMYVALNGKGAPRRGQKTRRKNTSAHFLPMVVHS

In the case of `CC(=O)n1cc(C(O)C2C=CC3C(=O)N(Cc4ccccc4)C(=O)C3N2n2cnnc2)c2ccccc21` (stereo not given), the composite z-score was 1.17 in [1]; -0.0358 in [2]; 0.205 in test [3]; -0.167 in [5]; -0.243 in [6]; -0.0707 in test [7]. The composite z-score is 0.19 in test [8]; 0.12 in test [9]; 0.713 in test [10]; -0.179 in test [11]; 0.0796 in [13]; 0.416 in test [14]. Besides, the composite z-score was -0.568 in test [15]; -0.0721 in test [16]; -0.0626 in test [17]; -0.305 in test [18]; 0.463 in test [19]; 1.09 in test [20]. The z-score in test [4] was 0.108 (inactive); in test [12], -1.49.

Regarding `C=C(CCCC)C(=O)CC[C@@H](OC(=O)c1ccccc1-c1ccccc1C(=O)O)c1cccc(OCCO)c1`, the composite z-score in test [1] is 1.13; in [2], -0.302; in test [3] it was -0.353; in [5], 0.946; in test [6] it was 0.297; in [7], -0.0833. Further, the composite z-score in test [8] is 0.556; in test [9], 0.339; in [10], 1.2; in test [11] it was 0.834; in [13], 0.373; in test [14], -0.826. Also, the composite z-score was -0.973 in test [15]; -0.148 in [16]; -0.0709 in test [17]; 0.468 in [18]; 2.19 in [19]; -0.14 in test [20]. The z-score in test [4] was 2.89 (inactive); in test [12], -4.38.

With `CCCCN1CC=CC23O[C@@H]4C=CCOC(=O)[C@@H]4[C@H]2C(=O)N(CCCO)[C@@H]3C1=O` (stereo not given in full), the composite z-score in [1] was 1.24; in test [2], -0.159; in test [3], 0.48; in test [5] it was -0.816; in test [6], -1.16; in test [7] it was -0.953. In addition, the composite z-score in test [8] was -1.18; in test [9] it was -1.05; in test [10], 0.396; in test [11] it was 0.409; in test [13] it was -0.997; in [14], -0.125. The composite z-score in test [15] was 0.423; in test [16] it was -0.202; in [17], -0.138; in test [18] it was -0.168; in test [19], -0.363; in test [20], -1.34. In addition, the values for the z-score in [4] and in [12] were -1.32 (inactive) and -0.352, respectively.

Turning to `COc1ccc([Si](C)(C)[C@@H]2[C@@H](CCO)O[C@]3(C(=O)N(Cc4cccc(N5C(=O)c6cccc7cccc5c67)c4)c4ccccc43)[C@H]2C)cc1`, the composite z-score in test [1] was 0.187; in [2] it was 0.0019; in test [3], 0.466; in test [5], 0.454; in test [6], -0.0664; in test [7] it was -0.491. Also, the composite z-score in test [8] was -0.339; in [9], -0.411; in test [10], -0.0335; in test [11], 1.21; in test [13], -0.385; in test [14], 0.831. Also, the composite z-score in test [15] is 0.978; in test [16], -0.0758; in test [17], 0.0815; in test [18], 0.0601; in [19] it was 0.0561; in [20], 0.578. The z-score was -0.665 (inactive) in test [4] and -4.47 in test [12].

Take `CC(C)OC(=O)CC(=O)CC(O)c1cccc(C#N)c1` (stereo not given): the composite z-score in test [1] was 0.431; in test [2] it was 0.662; in [3] it was 1.04; in [5], 0.632; in [6], 0.646; in [7] it was 0.23. Further, the composite z-score in test [8] was 0.74; in [9], -0.618; in [10], 0.964; in test [11] it was 1.32; in test [13] it was -0.0472; in [14], 0.552. Also, the composite z-score is 0.252 in [15]; -0.0944 in [16]; -0.16 in [17]; -0.0956 in test [18]; 1.39 in test [19]; 0.684 in test [20]. The z-score was -1.69 (inactive) in [4] and -0.664 in test [12].

Consider `COc1ccccc1CN1C(=O)c2ccccc2[C@@H](C(=O)NC(C)C)[C@@H]1c1ccc(CO)cc1`, for which the composite z-score came to 0.567 in [1]; 0.711 in test [2]; 0.756 in test [3]; 1.33 in test [5]; 1.23 in test [6]; 0.754 in [7]. The composite z-score in test [8] came out at 1.24; in test [9], 0.673; in test [10] it was 0.93; in test [11], 0.636; in [13] it was 0.4; in test [14] it was 0.301. In addition, the composite z-score was -0.508 in [15]; 0.236 in [16]; 0.14 in test [17]; -0.637 in [18]; 0.902 in [19]; 1.06 in test [20]. The results for the z-score in test [4] and in test [12] were 0.011 (inactive) and -0.861, respectively.
